Sampled rows, rich in hits. Any-hit rate of the full collection: about 4%.
BoNT-A LC inh2: inhibitors of Botulinum neurotoxin A light chain protease. hit rate 0.17% among 360,000. multiplex microsphere protease substrate cleavage, flow cytometry. inhibition, % at 10 µM; further: plate controls were buffer without enzyme for full effect and enzyme alone for no effect
DUSP3 inh: inhibitors of human VHR1 phosphatase (DUSP3) | hit rate 0.52% among 290,000 | P51452 | inhibition, % at 13.3 µM | recombinant VHR phosphatase, pNPP absorbance; in the data active means inhibition above about 50%
Autofluor counter: counter-screen for toxin protease inhibitors: compound fluorescence; compound autofluorescence counterscreen, microsphere flow cytometry; active compounds read high; fluorescence intensity (test concentration not listed); hit rate 3.1% among 360,000; AID 624483; in the data active means fluorescence intensity above about 16000; inconclusive means no clear call, values can overlap the other calls
BoNT-F LC inh: BoNT F light chain protease inhibition; Multiplex microsphere protease cleavage assay, flow cytometry; inhibition, % at 10 µM; hit rate 0.22% among 360,000; in the data active means inhibition above about 35%, passing the limit was not always enough; inconclusive means no clear call, values can overlap the other calls; further: plate controls were buffer without enzyme for full effect and enzyme alone for no effect
MazEF act: increases E. coli MazEF RNase cleavage of RNA | activation, % at 20 µM | hit rate 0.32% among 350,000 | FAM/BHQ RNA-DNA oligo cleavage fluorescence, 5 h; in the data active means activation above about 50%
Anthrax LF prot: inhibitors of Bacillus anthracis lethal factor protease; hit rate 0.12% among 360,000; multiplex microsphere protease cleavage assay, LF; AID 588501; inhibition, % at 10 µM; further: plate controls were buffer without enzyme for full effect and enzyme alone for no effect
Starred values were filed as active, the others as inactive; u = inconclusive; x = no result shown. Unless noted, no stated cut-off is given here; in the data, active means inhibition above about 30%; inconclusive means no clear call, values can overlap the other calls; inactive means below that.

SMILES	BoNT-A LC inh2	DUSP3 inh	Autofluor counter	BoNT-F LC inh	MazEF act	Anthrax LF prot
Cc1cc(C)n2nc(SCn3nnc4ccccc4c3=O)nc2n1	0	14	8709	17	2	-2
CC(=O)c1ccc(NC(=O)CSc2nc(C3CC3)nc3ccccc23)cc1	2	-14	4092	-17	26	-4
Cc1ccc([N+](=O)[O-])cc1NC(=S)NC(=O)CC(C)(C)C	2	14	19100*	1	6	1
CNC(=O)CSc1nnc(-c2ccncc2)n1Cc1ccccc1	0	19	16183*	1	8	-2
Cc1noc(C)c1C(=O)N1CCC2(CC1)OCCO2	-2	13	20724*	-2	3	-1
NC(=O)CSc1nnc(COc2ccccc2)n1C1CCCCC1	2	3	19126*	-1	-1	1
COc1ccc(/C=N/n2cnnc2SCc2ccccc2)cc1	0	25	4582	9	3	-2
Cc1noc(C)c1CSCC(=O)OCc1nc2ccccc2c(=O)n1CC#N	7	-2	21620*	6	4	1
Cc1ccccc1C(=O)Nc1ccc(N2CCOCC2)nc1	0	25	9260	5	2	-3
O=c1c2ccccc2nnn1CSc1nc2cc(Cl)ccc2c(=O)n1Cc1ccco1	x	x	x	x	-16	x
COc1ccc(CN2CCN(CC(=O)Nc3ccccc3C(=O)NC3CC3)CC2)cc1F	-68	x	19106*	u	-9	-16
COC(=O)c1cc(NC(=O)CC2NC3CCCCC3NC2=O)cc(C(=O)OC)c1 (stereo not drawn)	1	27	22818*	-2	4	-9
Cc1cc[n+]2c3c(cccc13)CCC2	0	-10	20480*	-5	4	-12
COc1ccc(-c2ccc(-c3noc(-c4ccccc4C)n3)c(OC)n2)cc1	0	4	3041	0	-23	-1
Cc1ccccc1C(=O)NNC1=NCCC1	-1	-12	17045*	-1	6	0
Nc1cc(Cl)cc2c1-c1ccc(Cl)cc1C2	1	x	3628	2	65*	2
CCn1cc(CN2CCCC(C(=O)Nc3ccc(-c4cscn4)cc3)C2)c(C)n1 (stereo not drawn)	1	-26	5758	3	7	-3
O=C1NC(=Nc2ccccc2)c2ccc([N+](=O)[O-])cc21	0	-6	2566	-3	-6	0
O=C(NCCc1ccncc1)c1ccccc1F	3	-1	21712*	4	9	1
Cc1cc(NC(=O)CSc2nnc(CNC(=O)c3c(F)cccc3F)o2)no1	2	53*	5063	3	-2	-4
CS(=O)(=O)N(Cc1ccccc1)c1ccccc1C(=O)Nc1ccccc1C(=O)NCc1ccco1	-2	20	23578*	-2	-3	-5
Cc1cc(C)c2c(N)c(C(=O)c3ccc(Cl)cc3Cl)sc2n1	0	-5	2390	-9	15	0
CC(C)(C)n1nnnc1C(c1ccccc1)N1CCc2ccccc2C1 (stereo not drawn)	0	12	3651	-14	4	-2
Cc1cccc(Nc2nc(Cl)ncc2F)c1C	0	60*	3647	13	-1	12
Cc1ccc(-n2c(SCC(=O)NCc3ccco3)nnc2-c2cccnc2)c(C)c1	1	x	22964*	1	-2	2
SMILES	BoNT-A LC inh2	DUSP3 inh	Autofluor counter	BoNT-F LC inh	MazEF act	Anthrax LF prot
Cc1nc(NS(=O)(=O)c2ccc(Br)cc2)c2c3c(sc2n1)CCC3	0	13	2781	-1	-1	-1
O=C(Nc1ccccc1NC(=O)c1ccco1)c1ccco1	0	20	22408*	1	5	-2
Cc1cccc(OCC(=O)Nc2ccccc2N2CCN(C)CC2)c1	2	-36	4281	-4	-1	-2
CCC(=O)Nc1nonc1-c1nc2ccccc2n1N(C(=O)CC)C(=O)CC	0	7	4129	-20	-8	-2
CCn1c(=O)cc(SCC(=O)NCc2ccccn2)c2ccccc21	0	55*	10282	-10	-11	-6
CC(C)(C)NC(=O)CN(Cc1cccs1)C(=O)c1csnn1	0	-5	3612	-5	-2	1
CNC(=S)N/N=C/c1ccc2c(c1)OCCO2	0	2	2039	-3	7	-1
Cc1cc(OC(=O)C(c2ccccc2)c2ccccc2)c([N+](=O)[O-])c(=O)[nH]1	0	-4	2046	0	-3	0
CCC/C(=N\NC(=O)c1csc(C)c1C)c1cccs1	0	13	3123	-7	0	-1
CCOc1ccc(NC(=O)[C@@H]2CCCN2C(=O)c2cccs2)cc1S(=O)(=O)N1CCCCC1	3	x	8113	0	9	-8
Cc1onc(-c2ccccc2)c1C(=O)Nc1ccon1	0	-2	11419	2	0	0
O=C(CN1C(=O)CC(c2ccco2)Sc2ccccc21)Nc1ccc2c(c1)OCCO2 (stereo not drawn)	0	-8	13764	-10	5	3
O=C(c1cc(-c2cccs2)nc2ccccc12)N1CCN(S(=O)(=O)c2ccccc2)CC1	0	19	16484*	3	0	-3
COc1cc2c(C#N)c(N3CCCCC3)nc(N)c2c(N)n1	4	-27	3076	-10	56*	-4
CNC1(C(N)=O)CCN(Cc2ccccc2)CC1	0	x	4094	4	-1	6
O=C(CCS(=O)(=O)c1ccc(Cl)cc1)N1CCN(c2ccc(F)cc2)CC1	x	x	x	x	-11	x
O=C(Nc1ccccc1C(=O)O)c1ccc(NC(=O)c2ccc(Br)o2)cc1	-2	19	23730*	-1	-4	-4
CCN(CC)C(=O)C1CC(c2ccc(OC)cc2)=NO1 (stereo not drawn)	-1	10	20968*	-1	-5	0
CCOc1cc2[nH]c(=S)n(CCOC)c(=O)c2cc1OCC	-1	21	22228*	-2	3	-4
Cn1cccc1Cc1nnc(SCC(=O)NCc2ccco2)n1-c1ccc(F)cc1	u	-8	22151*	4	2	-6
CC(=O)N1CCN(CC(=O)Nc2ccccc2Sc2ccc(Cl)cc2)CC1	0	-12	2375	-2	-5	-2
O=C(NC(c1ccc(F)cc1)c1ccc2ccccc2n1)C1CCN(Cc2cccc(C(F)(F)F)c2)CC1 (stereo not drawn)	-1	x	4050	-4	x	-6
N=c1sccn1CC(=O)NCc1ccc(Cl)cc1Cl	1	15	2445	-8	5	-1
Cc1ccc2[nH]cc(CCNC(=O)Nc3ccccc3)c2c1	-3	17	21739*	-7	4	0
Cc1cc(F)ccc1C(O)c1ncc(-c2ccccc2)[nH]1 (stereo not drawn)	0	x	3599	-2	x	-2

High-throughput results (PubChem)
